Experimental findings from PubChem BioAssay (NCI) are described below.

Compounds without any hit were thinned out: in the full panel of roughly 83,000, 20% have a hit.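 A percent growth of 40 corresponds to 60% growth inhibition; 0 means no net growth; -100 means all cells died. Active threshold: below 10.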 Activity calls are given as the source filed them.

The assay has as its system MDA-MB-468 breast. Nature of the assay: NCI-60 one-dose screen, 48 h (100 = growth as untreated, 0 = no growth, -100 = all killed). Particulars: 10 µM unless noted.
As to `C=C(C)[C@@H]1CC[C@]2(C(=O)O)CC[C@]3(C)[C@H](CC[C@@H]4[C@@]5(C)C[C@@H](Cc6cn(CCO[C@@H]7O[C@H](COC(C)=O)[C@H](OC(C)=O)[C@H](OC(C)=O)[C@H]7OC(C)=O)nn6)[C@H](O)C(C)(C)[C@@H]5CC[C@]43C)[C@@H]12`, the growth was 64.4% (inactive).
As for `COc1cc(C2CC(c3cccc(Nc4ccncc4)c3)=NN2c2ccc(Cl)cc2)cc(OC)c1OC` (configuration not stated), the figure is 10.3% (inactive); as for `O=C1c2ccccc2C(c2ccccc2)C1c1ccccc1` (configuration not stated), 71.4% (inactive).
As for `COc1ccc(-c2nn3c(-c4ccccc4F)nnc3s2)cc1`, the figure is 6.82% (active); as for `COc1cc2cc(Oc3ccc(NC(=O)Nc4cccc(C(F)(F)F)c4)cc3)c(C)nc2cc1OCCN1CCCCC1`, -68.7% (active).
On to `CCOC(=O)c1c(-c2ccc(C)cc2)c(C#N)c(=O)n(-c2cccc(C(F)(F)F)c2)c1N`, for which the growth was 99.9% (inactive).
In the case of `N=C(N)c1ccc(-c2ccc(-c3ccc(F)cc3)s2)s1`, the growth was -77% (active).
On to `COc1cc(-c2nc(-c3ccccc3)[nH]c2-c2ccnc(NCCCNS(=O)(=O)c3ccc(C)cc3)n2)ccc1F`, for which the growth is 79.4% (inactive).
In the case of `COc1cc(-c2ccc(-c3ccc(C(=N)N)cc3)s2)cc(OC)c1OC` it was -22.8% (active); in that of `COC1=CC(c2ccc[nH]2)=N/C1=C\c1[nH]c(C)c(C(=O)CCCCC(=O)Nc2ccccc2)c1C`, -10.7% (active); in that of `CC(C)(C)OC[C@@H]1N=C(c2ccc(Br)cc2)Nc2nc3ccccn3c2C1=O`, 45.6% (inactive).
In the case of `CN(C)c1ccc(N=Cc2ccc(N3CCOCC3)cc2)cc1` it was 57.5% (inactive).
